Compound activity deposited in PubChem by Sanford-Burnham Center for Chemical Genomics.
DUSP3 inh: blocks the human dual specificity phosphatase VHR1; P51452; recombinant VHR phosphatase, colorimetric substrate read-out; inhibition, % at 20 µM; 0.7% of 50,000 active; in the data active means inhibition above about 60%
Target sequence (P51452 whole entry, looked up): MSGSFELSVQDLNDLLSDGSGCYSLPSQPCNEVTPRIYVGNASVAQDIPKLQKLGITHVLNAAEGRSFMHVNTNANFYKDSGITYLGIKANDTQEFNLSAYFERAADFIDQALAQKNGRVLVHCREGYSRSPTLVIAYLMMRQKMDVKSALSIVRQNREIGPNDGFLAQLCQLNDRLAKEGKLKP
Each line names hits and unclear results; the compound was inactive in the other large screens. The entries come from a sample that favours hits as a whole.

COC(=O)C1=C(C)NC(=O)CC1c1ccc(Cl)c(Cl)c1 (centres undefined)	none
O=C1NC(=O)N(c2ccccc2F)C(=O)/C1=C/c1ccc(I)o1	none
COc1ccc(-c2cc(C(=O)NCCc3ccccc3)c3ccccc3n2)cc1OC	none
Oc1ccccc1/C=N\Nc1nc(-c2ccc(Cl)cc2)cs1	none
O=C(COc1ccc2ccccc2c1)N1CCN(S(=O)(=O)c2ccc(Cl)cc2)CC1	none
CC(=O)Nc1ccc(NC(=S)Nc2ccccc2)cc1	none
O=C(N=Nc1c(O)n(CN2CCCCCC2)c2ccccc12)c1cccnc1	none
Cc1ccc([N+](=O)[O-])cc1-c1ccc(/C=C2/C(=O)NN(c3ccc(Cl)cc3)C2=O)o1	DUSP3 inh 74.4
Cc1cc(C(=O)Nc2ccc3nn(-c4ccccc4)nc3c2)ccc1[N+](=O)[O-]	none
O=[N+]([O-])c1cccc(C2Nc3ccc(Cl)cc3C3C=CCC32)c1 (centres undefined)	none
COc1ccc(-c2csc(N)c2C(=O)OC(C)C)cc1OC	none
CC(C)c1ccccc1NS(=O)(=O)c1ccccc1	none
O=Cc1ccc(Oc2ncnc3ccccc23)cc1	DUSP3 inh 97.2
COc1cccc(/C=C2/N=C(c3ccc(NC(C)=O)cc3)OC2=O)c1	none
N#CC1=C(S)NC(=O)C(C#N)C12CCCCC2 (centres undefined)	DUSP3 inh 81
S=C(Nc1ccc2c(c1)oc1ccccc12)Nc1cccc2ccccc12	DUSP3 inh 106
CCOc1cc(OCC)cc(C(=O)Nc2cccc(-c3nc4ncccc4o3)c2C)c1	none
COC(=O)c1c(-c2ccc(OC)c(OC)c2)csc1N	none
Cc1[nH]c2ccccc2c1/C=C/c1nc2ccccc2c(=O)n1C	none
O=C(NC(Cc1ccccc1)C(=O)Nc1ccccc1)OCc1ccccc1 (centres undefined)	none
CCc1cc(C)cc(OCCOc2ccc(/C=N/n3cnnc3)cc2)c1	none
C=CCc1cccc(/C=N/c2nc3ccccc3n2CCC)c1O	none
CC1=NN(c2ccccc2)C(=O)/C1=C/c1cccn1-c1ccc([N+](=O)[O-])cc1	none
CCc1ccccc1NC1=C(Cl)C(=O)N(c2ccc(OC)cc2)C1=O	none
CC(C)C1=NN2C(=N)/C(=C/c3ccc(Sc4ccc(Cl)cc4)o3)C(=O)N=C2S1	DUSP3 inh 110
CCOc1cc(C2C(C(=O)OCC3CCCO3)=C(C)NC3=C2C(=O)CCC3)cc([N+](=O)[O-])c1O (centres undefined)	none
CCOC(=O)/C=C(\C)Nc1cc(C)nn1-c1ccccc1	DUSP3 inh 110
CCn1cc(/C=C2\C(=O)NC(=O)N(c3ccccc3)C2=O)c2ccccc21	none
CC(=O)Cc1cc(O)c2ccccc2c1OC(=O)c1ccc(C)cc1	none
CCn1cc(C=C2C(=O)NC(=S)NC2=O)c2ccccc21	DUSP3 inh 76
O=C1NC(=S)/C(=C\c2ccc(-c3ccc([N+](=O)[O-])cc3)o2)S1	DUSP3 inh 99.5
Cc1cc(C(F)(F)F)nn1CC(=O)Nc1sc2c(c1C(N)=O)CCC(C)C2 (centres undefined)	none
Cn1c(=O)c2c(nc3n2CC(=O)N3c2cccc(Cl)c2)n(C)c1=O	none
O=C(N/N=C\c1ccccn1)c1n[nH]c2c1CCC2	none
Cc1cc([N+](=O)[O-])ccc1-c1ccc(/C=C2/C(=O)NC(=S)N(c3ccc(Cl)cc3)C2=O)o1	none
CCCn1c(/C=C(/OC(=O)c2ccccc2)c2ccccc2)nc2ccccc21	none
O=C(O)CCN1C(=O)/C(=C/c2ccc(-c3ccc([N+](=O)[O-])cc3)o2)SC1=S	none
COc1ccccc1N1C(=O)c2ccc(C(=O)Nc3ccc(O)cc3C)cc2C1=O	none
Cc1c(Cl)cccc1NC(=O)C1(C)CC2c3ccccc3C1c1ccccc12 (centres undefined)	DUSP3 inh 78.9
CCCC1=NN2C(=N)/C(=C/c3ccc(-c4ccc(Cl)cc4Cl)o3)C(=O)N=C2S1	none
O=[N+]([O-])c1ccc2c(c1)C1C=CCC1C(c1ccc(Cl)cc1)N2 (centres undefined)	none
CCN(CC)c1ccc(N2C(=O)/C(=C/c3ccc(OC)c(OC)c3)SC2=S)cc1	none
O=C1NC(=S)S/C1=C\c1ccc(N2CCCCC2)c([N+](=O)[O-])c1	none
COc1c(O)ccc(/C=N\NC(=O)c2ccc(Br)cc2)c1[N+](=O)[O-]	none
Cc1ccc(C(C)C)c(OCC(=O)Nc2ccc(NC(=O)c3ccccc3Cl)cc2)c1	none
CC1=C(C(=O)OCCCc2ccccc2)C(c2ccc(Cl)c(Cl)c2)CC(=O)N1 (centres undefined)	DUSP3 inh 100
CCN(CC)CCN1C(=O)C(O)=C(C(=O)/C=C/c2ccccc2)C1c1ccccc1F (centres undefined)	none
CC1=C(C(=O)OCCOc2ccccc2)C(c2ccc(Cl)cc2)C2=C(CC(C)(C)CC2=O)N1 (centres undefined)	none
Cc1ccc(N2NC(=O)/C(=C/c3ccc4c(c3)OCO4)C2=O)cc1C	none
O=C(Nc1ccc(NC(=O)c2cccc3ccccc23)cc1)c1ccc(Br)cc1	none
O=C1C=C/C(=N\S(=O)(=O)c2ccccc2)C=C1Cl	none
O=C(Nc1ccccc1F)C1(c2ccccc2)CC1(Cl)Cl (centres undefined)	none
Cc1cc(C(=O)N/N=C/c2ccc(-c3cccc(C(=O)O)c3)o2)n[nH]1	none
CC(C)c1ccc(/C=C2\SC(=S)NC2=O)cc1[N+](=O)[O-]	DUSP3 inh 79
O=C(O)c1ccccc1Sc1ccccc1C(=O)O	none
CCOc1ccccc1NC(=O)c1ccccc1	none
CCCCOC(=O)c1ccc(NC(=O)c2cc3ccccc3o2)cc1	none
CC(C)OC(=O)c1c(-c2ccccc2)csc1N	none
Cc1ccc(S(=O)(=O)N2CCN(C(=O)c3cccc(F)c3)CC2)cc1	DUSP3 inh 100.7
CCOC(=O)c1sc(NC(=O)c2ccc(C)c([N+](=O)[O-])c2)c(C(=O)OCC)c1C	none
O=C(O)C1Nc2ccc3ccccc3c2C2C=CCC12 (centres undefined)	DUSP3 inh 91.9
Cc1cc(OCC(=O)Nc2nc(-c3ccccc3)cs2)ccc1Cl	DUSP3 inh 82
O=C(O)C1Nc2c(C(=O)N3CCCC3)cccc2C2C=CCC12 (centres undefined)	none
COc1cc(/C=N/NC(=O)COc2cccc(C)c2)cc([N+](=O)[O-])c1O	none
O=Cc1ccc(-c2cccc(OC(F)(F)F)c2)o1	none
O=C1NC(=S)N(c2ccc(Br)cc2)C(=O)/C1=C/c1ccc(-c2ccc(C(=O)O)cc2)o1	DUSP3 inh 78.5
c1ccc(Nc2nc(-c3ccncc3)cs2)cc1	none
Cc1ccccc1OCC(=O)Nc1nc(-c2ccc(Br)cc2)cs1	none
COc1ccc(C(=O)/C=C/c2ccc(-c3ccccc3[N+](=O)[O-])o2)cc1	none
COc1ccc2noc3c2c1C(=O)c1ccccc1-3	none
O=C(Nc1ccc(Cl)c(-c2nc3ccccc3[nH]2)c1)c1ccc(I)o1	none
CC(C)(C)c1ccc(S(=O)(=O)N/N=C/c2ccc3c(c2)OCO3)cc1	DUSP3 inh 110.8
C=CCN1C(=O)/C(=C\c2ccc(-c3ccc([N+](=O)[O-])cc3)o2)C(=O)NC1=S	DUSP3 inh 62
O=C1NC(=O)N(c2ccccc2)C(=O)/C1=C\c1ccc(-c2ccc(C(=O)O)cc2)o1	none
CCOC(=O)C(CCCOc1c(C)cc(Cl)cc1C)C(=O)OCC	none
OCc1nc2ccccc2n1Cc1ccc2ccccc2c1	none
COc1ccc(C(=O)Nc2ccc3nn(-c4ccc(F)cc4)nc3c2)cc1	none
O=C1NC(=S)N(c2ccccc2)C(=O)/C1=C/c1ccc(O)c(Cl)c1	none
CCSCCOC(=O)C1=C(C)NC(=O)NC1c1cccc(Br)c1 (centres undefined)	none
Cc1cccc(C(=O)Nc2c(C(=O)N3CCN(C)CC3)cnn2-c2ccccc2)c1	none
Cc1ccc(S(=O)(=O)/N=C2\C=CC(=O)C=C2Cl)cc1	none
O=C(O)c1cccc2c1NC(c1cccc(Cl)c1Cl)C1CC=CC21 (centres undefined)	none
CN(Cc1ccccc1)C(=O)c1nn2c(C(F)(F)F)c3c(nc2c1Cl)-c1ccccc1CC3	none
